This note sets out measurements from PubChem BioAssay AID1645838 (ICCB-Longwood Screening Facility, Harvard Medical School, 2021).

Values joined by “and” are separate entries in the source; they are usually repeats but may differ in a detail not shown here. Equal values may be shown once. Out of some 2,000 compounds screened, about 100 (5%) were called active. Cut-off read from the data, not from the text of the source: active = z-score above about 2; inactive = the rest. For the sample, actives were picked, then their nearest neighbours and some compounds at random. A structure can be active in one record and inactive in another.

A short description of this test: modulators of mitochondrial supercomplex assembly, cell-based, luminescence, Hoechst nuclei count (AID 1645838).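 For all read-outs here: control cybrid cells.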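 For z-score: higher means more mitochondrial supercomplex formation.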 Particulars: Cells, luminescence/Hoechst cell count ratio, supercomplex reporter; for z-score: stronger effect = higher value; for cell count: measured here: cell number, Hoechst nuclei count.
The mark [1] stands for this setting: library stock concentration (final well concentration not given) 80 uM.
[2] abbreviates: library stock concentration (final well concentration not given) 400 uM.
Setting [3] is: library stock concentration (final well concentration not given) 2 mM.
Setting [4] is: library stock concentration (final well concentration not given) 10 mM.
[5] abbreviates: library stock concentration (final well concentration not given) 46 uM.
The mark [6] stands for this setting: library stock concentration (final well concentration not given) 278 uM.
[7] abbreviates: library stock concentration (final well concentration not given) 1.67 mM.

In the case of `O=C1NC(=O)/C(=C/c2ccc3nccnc3c2)S1`, the z-score was 0.662 (inactive) and the cell count is 4050.

On to `O=C1NC(=O)C(=Cc2ccc3nccnc3c2)S1`, for which the z-score reads like this: under setting [1], -0.0169 (inactive) and -0.181 (inactive); under setting [2], 0.573 (inactive) and -0.161 (inactive); under setting [3], 1.47 (inactive) and -0.299 (inactive); under setting [4], 2.46 (active) and -0.465 (inactive). Besides, the cell count was 4280 and 5470 under setting [1]; 4140 and 5420 under setting [2]; 3800 and 5820 under setting [3]; 2300 and 3900 under setting [4].

With `O=C1NC(=O)/C(=C/c2ccc3c(c2)OC(F)(F)O3)S1`, the z-score is 0.349 (inactive) and the cell count was found to be 4670.

Take `CCCCCCCCCCC(=O)O`: the z-score is -0.0477 (inactive) under setting [5], 0.267 (inactive) under setting [6], -0.0647 (inactive) under setting [7] and 0.212 (inactive) under setting [4]. The cell count worked out at 6640 under setting [5], 6810 under setting [6], 6810 under setting [7] and 6380 under setting [4].

Regarding `CC(C)(CCCCCCCCCCC(C)(C)CC(=O)O)CC(=O)O`, the z-score is 2.9 (active) and the cell count came to 5040.

As to `CCCCCCCCCCCCCCCC(=O)O`, the z-score was -0.762 (inactive) and the cell count is 5780.

Consider `COC1C(N(C)C(=O)c2ccccc2)C[C@@H]2O[C@]1(C)n1c3ccccc3c3c4c(c5c6ccccc6n2c5c31)C(=O)NC4` (stereo partly drawn), for which the outcome is “inactive; censored for cell count” (library stock 2 mM) and “inactive; censored for cell count” (library stock 10 mM). In addition, the z-score runs as follows: under setting [1], 0.298 (inactive); under setting [2], 1.12 (inactive). Moreover, the cell count reads like this: under setting [1], 5280; under setting [2], 4120.

For `CCOC(=O)c1c(Cc2cccc(Cl)c2)[nH]c2c1cc(O)c1ccccc12`, the z-score is 0.267 (inactive) and the cell count amounted to 5070.

`CCCCC(C)(O)C/C=C/[C@H]1[C@H](O)CC(=O)[C@H]1CCCCCCC(=O)OC` (stereo partly drawn): the z-score was -0.356 (inactive) and the cell count is 5650.

`OCc1cc(C(O)CNCCCCCCOCCCCc2ccccc2)ccc1O` (stereo not drawn): the z-score under setting [1] is 1.97 (active), the z-score under setting [2] was 1.87 (inactive), the z-score under setting [3] is 1.36 (inactive) and the z-score under setting [4] is 1.79 (inactive). Also, the cell count runs as follows: under setting [1], 4600; under setting [2], 4730; under setting [3], 4660; under setting [4], 3230.

As to `CC(C)NCC(O)c1ccc(O)c(O)c1` (stereo not drawn), the z-score under setting [5] was 0.406 (inactive), the z-score under setting [6] was 0.956 (inactive), the z-score under setting [7] was 0.578 (inactive) and the z-score under setting [4] is 1.22 (inactive). The cell count stood at 6420 under setting [5], 6030 under setting [6], 6690 under setting [7] and 6300 under setting [4].

With `NC(=O)c1cccc(-c2cccc(OC(=O)NCCCCCCc3ccccc3)c2)c1`, the z-score is 0.191 (inactive) and the cell count came out at 4760.

On to `COc1cc(C2c3cc4c(cc3C(O)[C@H]3COC(=O)[C@@H]23)OCO4)cc(OC)c1OC` (stereo partly drawn), for which the outcome (library stock 2 mM) is “inactive; censored for cell count” and the outcome (library stock 10 mM) was “inactive; censored for cell count”. Moreover, the z-score is, setting by setting: under setting [1], -0.602 (inactive); under setting [2], -0.324 (inactive). For the same compound, the cell count worked out at 5600 under setting [1] and 3990 under setting [2].

Consider `O=C(O)CCC/C=C\C[C@@H]1[C@@H](/C=C/C(=O)CCc2ccccc2)[C@H](O)C[C@@H]1O`, for which the z-score was 0.328 (inactive) and the cell count amounted to 4980.

On to `CCCCC[C@H](O)/C=C/[C@H]1C=CC(=O)[C@@H]1C/C=C\CCCC(=O)O`, for which the z-score was 0.972 (inactive) and the cell count amounted to 5050.

On to `Oc1ccc(C=NN(Cc2ccccc2)Cc2ccccc2)cc1`, for which the z-score was 0.58 (inactive) under setting [1], 0.621 (inactive) under setting [2], 0.515 (inactive) under setting [3] and 1.23 (inactive) under setting [4]. Also, the cell count runs as follows: under setting [1], 4430; under setting [2], 4410; under setting [3], 3940; under setting [4], 3600.

On to `CC1(C)OC2CO[C@@]3(COS(N)(=O)=O)OC(C)(C)OC3C2O1` (stereo partly drawn), for which the z-score reads like this: under setting [1], 0.166 (inactive); under setting [2], 0.0797 (inactive); under setting [3], 0.165 (inactive); under setting [4], -0.169 (inactive). The cell count reads like this: under setting [1], 6240; under setting [2], 6200; under setting [3], 5750; under setting [4], 5940.

In the case of `CCCCCCCCCCCCCCCCC(=O)NCCO`, the z-score is 0.812 (inactive) and the cell count worked out at 5880.

`CC(N)c1ccc(C(=O)Nc2ccnc3[nH]ccc23)cc1` (stereo not drawn): the z-score under setting [1] was 0.0935 (inactive), the z-score under setting [2] was -0.0384 (inactive), the z-score under setting [3] was -0.229 (inactive) and the z-score under setting [4] is 0.129 (inactive). The cell count amounted to 5400 under setting [1], 5420 under setting [2], 5670 under setting [3] and 3470 under setting [4].

With `O=C(Cc1cccc(OC(F)(F)F)c1)Nc1ccc(CCCCc2nnc(NC(=O)Cc3ccccn3)s2)nn1`, the z-score reads like this: under setting [5], 1.3 (inactive); under setting [6], 3.8 (active); under setting [7], 4.04 (active); under setting [4], 4.54 (active). For the same compound, the cell count is, setting by setting: under setting [5], 5940; under setting [6], 4200; under setting [7], 4190; under setting [4], 3940.

For the compound `NC(=O)c1cnc(NC2CCCCC2N)nc1Nc1cccc(-n2nccn2)c1` (stereo not drawn), the z-score was -0.155 (inactive) under setting [1], -0.103 (inactive) under setting [2], 0.129 (inactive) under setting [3] and 0.743 (inactive) under setting [4]. Moreover, the cell count under setting [1] turned out to be 5260, the cell count under setting [2] stood at 4840, the cell count under setting [3] was 5390 and the cell count under setting [4] came out at 3000.

With `CCCC[C@H](C)C[C@H](O)/C=C/[C@H]1[C@H](O)CC(=O)[C@@H]1CCCCC(CC(=O)O)OC` (stereo partly drawn), the z-score is -0.235 (inactive) and the cell count is 5180.

Turning to `CC(C)OC(=O)N1CCC(Oc2ncnc3c2cnn3-c2ccc(S(C)(=O)=O)cc2F)CC1`, the z-score is, setting by setting: under setting [5], -0.707 (inactive); under setting [6], -0.537 (inactive); under setting [7], -0.462 (inactive); under setting [4], -0.531 (inactive). Also, the cell count is, setting by setting: under setting [5], 7670; under setting [6], 7400; under setting [7], 7330; under setting [4], 7200.

With `CCCCC/C=C\C/C=C\CCCCCCCC(=O)O[C@H](COC(=O)CCCCCCCCCCCCCCC)COP(=O)(O)OCCN`, the z-score was -0.42 (inactive) and the cell count is 5090.

As to `CC(C)(C)OC(=O)Nc1ccc(-c2cc(C(=O)NCCCCCCC(=O)NO)no2)cc1`, the z-score was 4.81 (active) and the cell count turned out to be 3910.
